Legend:
[1] = tested on: Madurella mycetomatis MM55; settings: 7 days
[2] = tested on: Madurella mycetomatis MM55; assay: IC90; higher = less potent; settings: 7 days
[3] = tested on: Madurella mycetomatis MM55; assay: percent growth relative to solvent control; higher = less inhibition, active = 20 or less; settings: 100 µM; 7 days

Row | Structure (SMILES) | IC50 [1] [µM] | IC90 [2] [µM] | percent growth [3]
1 | COc1ccc(CN2CCOc3ccc(C(C)(O)CN(C)C)cc3C2)cc1C (configuration not stated) | 60.6 | 93.5 | 2.42% (active)
2 | COc1ccc(-c2cnc3ccc(N4CCCC4)nn23)cc1OC | 64 | 92.7 | 0.205% (active)
3 | O=C(c1ccco1)N(CCCn1ccnc1)c1nc2c(Cl)cccc2s1 | 59.1 | 94 | 3.24% (active)
4 | CC(C)c1ncc(-c2ccncc2)c([C@H]2CC[C@H](CNC(=O)c3cccnc3)CC2)n1 | – | – | 114% (inactive)
5 | COc1cc(NC(C)CCCN)c2ncccc2c1 (configuration not stated) | 64.5 | 92.8 | 0.211% (active)
6 | Cc1ccc2oc(-c3cc(NC(=O)Cc4ccccc4)ccc3Cl)nc2c1 | – | – | 96% (inactive)
7 | Clc1ccc(Cl)c(CO[C@H]2CCCC[C@@H]2n2ccnc2)c1 | 14.2 | 67.5 | 1.03% (active)
8 | COc1ccc(N(CCc2cccc(C)n2)C(=O)C2CCCCC2)cc1 | – | – | 28% (inactive)
9 | N=C(N)Nc1ccc(-c2ccc(-c3ccc(NC(=N)N)cc3Cl)o2)c(Cl)c1 | 11.4 | 17.8 | -6.7% (active)
10 | CCOc1ccc(-c2nc(CNCCc3ccc(F)cc3)cs2)cc1 | 10.4 | 19.6 | 3.57% (active)
11 | COc1ccc(S(=O)(=O)Nc2ccc(CN3CCN(C(=O)c4cccc(C#N)c4)CC3)cc2)cc1 | – | – | 113% (inactive)
12 | COC(=O)c1cccc2oc(-c3cccc(OC)c3NC(=O)c3cc(-c4ccccc4)on3)nc12 | – | – | 123% (inactive)
13 | CO[C@H]1/C=C/O[C@@]2(C)Oc3c(C)c(O)c4c(O)c(/c(=C/NN5CCN(C)CC5)c(O)c4c3C2=O)=N\C(=O)/C(C)=C\C=C/[C@H](C)[C@H](O)[C@@H](C)[C@@H](O)[C@@H](C)[C@H](OC(C)=O)[C@@H]1C | – | – | 92.6% (inactive)

From the supplement of paper PMC5940239
